# HepG2 tox – kills HepG2 cells in TGF-b inhibitor counter-screen; HepG2 CAGA-GFP viability, ATP luminescence, 18 h; Potency, µM (doses to about 46.1 µM), hits mostly cytotoxic; 410,000 tested, 0.76% active
#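 CellTiter-Glo luminescence gave cytotoxicity after 18 hours at 37 degrees C. The cells were HepG2 CAGA-GFP in 1% FBS DMEM, stimulated with 500 pg/mL TGF-beta after compound addition. %Activity was normalised to no-cell wells (complete cell-killing) and DMSO (no toxicity), and curves were fitted and classified.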
# TGFb inhibitor – blocks TGF-b signaling. 410,000 tested, 1.2% active. AID 588855. Potency, µM (top dose mostly 46.1 µM), usual class: inhibitors. HepG2 CAGA-GFP TGF-b/SMAD3 reporter, GFP fluorescence, 18 h; TGF-beta stimulated, 500 pg/mL final; also: nearly all actives have a fitted effect of over 65% in size
#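 GFP signal (ex488/em500-530) from TGF-beta-stimulated HEPG2 CAGA-GFP cells, 500 pg/mL final, 18 h at 37 degrees C in DMEM plus 1% FBS, normalized to unstimulated and DMSO-stimulated controls.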
# Nrf2 ARE act – Nrf2 pathway activation; 410,000 tested, 0.31% active; Potency, µM (series often up to 46.1 µM), actives largely listed as activators; AREc32 ARE-luciferase reporter (MCF7-derived line), luminescence, 24 h; AID 624171; also: nearly all actives have a fitted effect of over 65% in size
#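 AREc32 cells carrying an ARE-driven firefly luciferase reporter were seeded at 1000 cells/well in OPTI-MEM with 5% FBS, then exposed to compound for 24 hr at 37 deg C. Luminescence was read with Steady-Glo after 30 min at RT.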
# A549 viability – kills or reduces viability of A549 cells in Nrf2 counter-screen | A549 ARE-Fluc cells, CellTiter-Fluor viability, 18-24 h | Potency, µM (titrated, usually from 46 µM), most hits filed as inhibitors | 390,000 tested, 0.16% active | AID 504648
#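 A549 ARE-Fluc cells in 5% FBS OPTI-MEM, 5000 cells/well, rested 2 h then exposed to compounds in concentration-response for 18-24 h at 37 °C. Viability by CellTiter-Fluor fluorescence (Ex 405/Em 525) after 30 min; luciferase luminescence (BugLite, 15 min, RT) read afterwards.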
# Nrf2 inh – blocks Nrf2 signaling | A549 ARE-Fluc reporter, luciferase luminescence, 18-24 h | Potency, µM (titrated, usually from 46 µM), most hits filed as inhibitors | 360,000 tested, 2.1% active; also: nearly all actives have a fitted effect of over 60% in size
#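 Cells were seeded and rested 2 h, then exposed to compounds for 18-24 h. CellTiter-Fluor was read first as a viability measure. BugLite was added 15 min before the final luminescent read of ARE-luciferase activity in A549 cells.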
# A number is an active result; 0 = inactive; ? = inconclusive; - = not tested or not shown; [ ] = remark or other dose. Shown are actives, neighbours in structure and some others; about 3.6% of the full set was active somewhere. Calls follow the shape of the dose curve; as a rule, active = well fitted curve in the direction sought with a large enough effect; inconclusive = small, poorly fitted or top-dose-only effect, or another doubt; inactive = no such curve, though single readings can be large; an effect the other way counts as inactive or inconclusive.
SMILES,HepG2 tox,TGFb inhibitor,Nrf2 ARE act,A549 viability,Nrf2 inh
CC1(c2ccc3ccccc3c2)NC(=O)N(CC(=O)N2CCC(C(N)=O)CC2)C1=O (configuration not stated),0,0,0,0,0
COCC(=O)N/N=C/c1c(C)[nH]n(-c2ccccc2)c1=O,0,0,0,?,15µM
O=C(CCN1CCCC1Cc1ccccc1)c1ccc2c(c1)OCCO2 (configuration not stated),0,11µM,0,0,0
CCn1c(SCC(=O)NC(C)C)nnc1-c1cccs1,0,0,0,0,0
CCOc1ccc(CCN2CN(CC)CNC2=S)cc1OCC,8.9µM,0,0,0,0
Cc1ccc(Cl)cc1NC(=O)Cn1c(=O)n(CCC(=O)N2CCc3ccccc3C2)c(=O)c2ccccc21,0,0,0,0,0
CCOC(=O)c1cc2nc(-c3ccco3)cc(C(F)(F)F)n2n1,0,0,?,0,0
CCCCN(CCCC)S(=O)(=O)c1ccc(NC(=O)c2cccs2)cc1,0,?,0,?,18.4µM
O=C(/C=C/c1cccs1)c1ccc(N2CCOCC2)cc1,0,0,0,0,?
c1ccc2c(Nc3nc(-c4ccncc4)nc4ccccc34)cccc2c1,0,0,0,0,?
Cc1cc(C)c(C)c(OCCCCN(C)Cc2ccccc2)c1,0,0,0,?,0
O=C(Cn1c2c(c(=O)n3ncnc13)CCC2)N/N=C/c1cccs1,0,0,0,0,0
Cc1ccccc1C(=O)Nc1c(C(=O)N2CCN(C)CC2)cnn1-c1ccccc1,0,0,0,0,0
O=C1NCCCC1(c1ccccc1)c1ccccc1,0,0,0,-,-
CC1(Cc2ccc(Cl)c(Cl)c2)C(=O)Nc2ccc(S(=O)(=O)NC3CCCCC3)cc21 (configuration not stated),0,12.6µM,0,-,-
Cc1nn(C)c(Cl)c1S(=O)(=O)N1CCC(CO)(CCc2ccccc2)CC1,0,0,0,0,21µM
CCC(C)(C)n1nnnc1C(c1cccs1)N1CCc2ccccc21 (configuration not stated),0,12.6µM,0,0,0
CCCCCCCCCCOC(=O)Cn1c(COc2ccc(Cl)cc2)[n+](C)c2ccccc21,12.6µM,12.6µM,0,0,0
Cc1ccc(C(=O)CC2(O)C(=O)N(CCc3ccccc3)c3ccc(Cl)cc32)cc1 (configuration not stated),11µM,18µM,0,?,0
Cc1nc(N/N=C/c2ccc(O)cc2)c2cnn(-c3ccccc3)c2n1,15.8µM,0,0,0,?
CCCC(=O)NC(=S)Nc1cccc(Cl)c1N1CCCC1,0,?,0,0,?
O=S(=O)(NCC1CCN(c2ccc(S(=O)(=O)N3CCOCC3)cc2)CC1)c1ccc(F)cc1,0,0,0,?,20.6µM
O=C(NC(=S)Nc1cccc2c(O)cccc12)c1ccco1,0,?,0,0,0
COc1cccc(N2CCN(C(=O)C3CCCN(S(=O)(=O)c4cccc5nsnc45)C3)CC2)c1 (configuration not stated),0,?,0,0,16.4µM
COc1cc2c3nnc(-c4ccc(F)cc4)c-3cn(Cc3cccc(F)c3)c2cc1OC,0,0,0,0,0
SMILES,HepG2 tox,TGFb inhibitor,Nrf2 ARE act,A549 viability,Nrf2 inh
Cc1ccccc1Nc1nc(C#N)nc(NC2CCCC2)n1,-,-,-,0,9.2µM
COc1ccc(CNc2ccc([N+](=O)[O-])cc2C)cc1,0,0,0,0,?
O=C(/C=C/c1ccco1)OCc1nnc(-c2ccccc2)o1,0,?,11µM,0,0
O=C(NCC(c1cccs1)N1CCOCC1)c1ccccc1NS(=O)(=O)c1ccc(Cl)c([N+](=O)[O-])c1 (configuration not stated),0,?,0,0,?
CN(C)/C(=N\S(=O)(=O)c1ccc(Cl)cc1)c1ccc(F)cc1,0,0,0,0,0
Cc1c(/C=N/NC(=O)c2ccc(O)cc2)c2ccccn2c1C(=O)c1ccc(F)cc1,0,0,0,?,?
COc1ccc(CNC(=O)C(c2ccncc2)N(C(=O)Cc2cccs2)c2ccccc2)cc1 (configuration not stated),0,0,0,0,0
COc1ccccc1-c1cnc(C(O)c2ccccc2)[nH]1 (configuration not stated),0,0,0,-,-
COc1cc(C(=O)Nc2ccc3c(c2)N(C(=O)CCN(C)C)c2ccccc2CC3)cc(OC)c1OC,0,0,0,0,0
CC(C)CNC(=O)c1cccc(NC(=O)c2ccc(Cl)c([N+](=O)[O-])c2)c1,0,?,?,?,26µM
CCS(=O)(=O)c1ncc(Cl)c(C(=O)N2CCN(c3cccc(Cl)c3)CC2)n1,3.2µM,1µM,0,?,23µM
CC(Sc1nn(-c2ccc(F)cc2)c(=S)s1)C(=O)c1c(N)n(C)c(=O)n(C)c1=O (configuration not stated),0,?,0,0,?
CC(C)(C)C(=O)Nc1nnc(-c2ccccc2)c(-c2ccccc2)n1,0,0,0,0,?
COc1ccccc1C(=O)NC(=O)COC(=O)c1nccnc1N,0,0,0,0,0
CCN(CC)CCNC(=O)c1ccc(NC(=O)c2cccc(S(=O)(=O)N3c4ccccc4CC3C)c2)cc1 (configuration not stated),10µM,?,0,0,0
CCOC(=O)c1ccc(N2C(=O)c3n[nH]c(-c4cccs4)c3C2c2cccc(OC)c2)cc1 (configuration not stated),0,1.8µM,0,?,21µM
Cc1ccc(C)c(N2CCN(C(=O)c3cc4sccc4n3C)CC2)c1,0,?,0,0,-
CN(C)NC(=S)Nc1cccc(Cl)c1,0,0,0,0,0
CC1(O)c2ccccc2C(=O)N1CCc1ccccc1F (configuration not stated),0,?,7.08µM,0,?
Cc1cccc(OCC(=O)Nc2nnn(C)n2)c1C,0,0,0,0,0
Cc1ccc(C)c(N2CCN(C(=O)CCS(=O)(=O)c3ccc4c(c3)NC(=O)CO4)CC2)c1,0,?,0,0,8.2µM
O=C(CCCc1nc(-c2ccc(Cl)cc2)no1)Nc1cccnc1,0,?,0,-,10.3µM
COc1ccc(S(=O)(=O)N2CCCC2)cc1OC,0,0,0,0,0
CCOC(=O)C(CC)Sc1nnc2cc(C)c3ccccc3n12 (configuration not stated),0,0,0,0,0
CCCc1cc(=O)[nH]c(SCc2nc(-c3ccccc3F)no2)n1,0,0,0,0,-
CCSc1nnc(NC(=O)COc2ccccc2[N+](=O)[O-])s1,0,0,0,0,0
CCc1cccc(C)c1NC(=O)CCCSc1nc2ccccc2s1,0,0,0,0,?
